Most compounds without a hit are left out; they make up all but 12% or so of the library.
Sm TGR block: qHTS Assay for the Inhibitors of Schistosoma Mansoni Peroxiredoxins. AID 485364, 2010. 360,000 tested, 3% active. Potency, µM (series often up to 114 µM), actives largely listed as inhibitors. Schistosoma mansoni thioredoxin glutathione reductase (TGR), Q962Y6. purified TGR, DTNB reduction, TNB absorbance 405 nm; active means well fitted inhibition curve with a large enough effect; inconclusive means small, poorly fitted or top-dose-only effect; inactive means no such curve, though single readings can be large or run the other way; further: nearly all actives have a fitted effect of over 60% in size
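Kinetic colorimetric format: TGR-catalysed, NADPH-driven DTNB reduction monitored via TNB absorbance. Enzyme dispensed at 20 nM; compound exposure 15 min at room temperature before reaction start.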
CHX counter: Cycloheximide Counterscreen for Small Molecule Inhibitors of Shiga Toxin; max response, %; AID 2314, 2010; cell reporter, cycloheximide protein synthesis inhibition counterscreen; 300,000 tested, 12% active; in the data active means max response mostly above about 13%, no sharp cut-off; inactive means mostly below about 14%; further: read at 38.3 µM for the half of the compounds with a filed dose
FMDV inh: High Throughput Screening for Foot and Mouth Disease Virus Antivirals | FMDV antiviral cell-based qHTS | 410,000 tested, 1.2% active | AID 1159524, 2015 | Potency, µM (series often up to 57.9 µM), hits mostly inhibitors; calls by dose curve; tested in HEK293T cells; further: read-out not given here; nearly all actives have a fitted effect of over 45% in size
Shiga toxin inh: A qHTS for Small Molecule Inhibitors of Shiga Toxin | inhibition, % at 38.7 µM | AID 2315, 2010 | 290,000 tested, 9.2% active | Vero cells, Shiga toxin protein synthesis inhibition reporter; in the data active means inhibition mostly above about 28%, no sharp cut-off; inactive means mostly below about 43%
Numbers stand for hits; i = inactive; ? = inconclusive; nt = no result shown.

SMILES	Sm TGR block	CHX counter	FMDV inh	Shiga toxin inh
Cc1c(N2C(=O)/C(=C3\C(=O)N(CC(=O)O)c4ccccc43)SC2=S)c(=O)n(-c2ccccc2)n1C	?	i	25.1µM	i
O=C(NNC(=O)C1C2C=CC(C2)C1C(=O)O)c1ccccc1 (stereo not given)	i	39	i	101
CCCCN1CC(c2nc3ccccc3n2CCCCOc2cccc(C)c2C)CC1=O (stereo not given)	i	nt	i	nt
Cc1ccc(Nc2nc3ccccc3s2)cc1	i	28.8	i	72.1
O=C(OCC1COc2ccccc2O1)c1c(F)cccc1F (stereo not given)	i	21	nt	i
O=C(Nc1ccc(Br)cc1)c1ccc(Cl)c(S(=O)(=O)N2CCCCCC2)c1	i	nt	28.2µM	nt
Cc1ccc(C(=O)NNC(=S)NC(=O)COc2ccccc2)cc1	i	i	nt	i
O=C(Nc1nc2ccccc2[nH]1)Nc1ccccc1F	i	35	i	99
CCc1ccc(NC(=O)C(C)OC(=O)CC(NC(C)=O)c2ccccc2)cc1 (stereo not given)	i	33	i	i
Cc1sc2ncnc(NCC(c3ccccc3)N(C)C)c2c1C (stereo not given)	i	i	?	i
CCOC(=O)C1=C(C)N(c2ccccc2)C(=O)/C1=C\c1cccs1	i	i	?	i
Clc1ccc(SCc2cn3ccsc3n2)cc1	i	51	i	i
Cn1c(=O)c2c(nc(N3CCCCCC3)n2Cc2cccc3ccccc23)n(C)c1=O	i	i	28µM	i
CCC1CN(CCNC(=O)c2cccnc2OC)Cc2cc(OC)ccc2O1 (stereo not given)	nt	nt	i	nt
CCOC(=O)c1ccc(N2CSC3=C(C#N)C(c4ccc(OC)cc4OC)CC(=O)N3C2)cc1 (stereo not given)	?	i	i	i
COc1ccc(/C=C2\OC(=O)c3c(OC)cccc32)cc1OC	i	38	i	i
Brc1cc(Cc2nnc(-c3ccccc3)o2)c(Br)s1	i	14.0	i	i
O=C1CC(c2ccc(O)c(O)c2)Oc2cc(O)cc(O)c21 (stereo not given)	40µM	i	i	i
COc1ccc(N2CC3=C(C2=O)C(c2ccc(O)c(OC)c2)NC(=O)N3C)cc1 (stereo not given)	i	nt	i	nt
Nc1c(-c2cccs2)cnc2c(-c3ccc(F)cc3)cnn12	i	43	?	118
O=C(NN=C1CCCCCCC1)c1ccccn1	i	23	i	i
Cc1ccc(Nc2sc(C(=O)c3ccccc3)c(N)c2C(=O)NC(C)C)cc1	31.6µM	nt	i	nt
CC(=O)c1cccc(NC(=O)CN2C(=O)CC(c3ccc(C)cc3C)=Nc3ccccc32)c1	i	nt	i	nt
C/C(=N\NC(=O)c1c[nH]c2ccccc12)c1ccc(C)o1	i	i	i	i
Cc1cc(N2CCOCC2)nc2ccccc12	i	15	i	49
SMILES	Sm TGR block	CHX counter	FMDV inh	Shiga toxin inh
Nc1cccc(Oc2cnccn2)c1	i	i	i	i
O=C(Nc1ccon1)c1ccc(Cl)s1	i	15	i	i
CC1CC(=O)N(c2ccc(NCCc3ccc(O)cc3)c([N+](=O)[O-])c2)C1=O (stereo not given)	i	22	?	41
CCOc1ccc(NC(=O)c2ccccc2OCC(=O)c2ccccc2)cc1	i	47.6	i	i
COc1ccc(-n2nc(C(=O)N3CCCC(C)C3)c3c4ccccc4n(C)c3c2=O)cc1Cl (stereo not given)	i	nt	i	nt
O=C(/C=C/c1c[nH]c2ccccc12)c1ccccc1	i	69	i	115
C/C(=N\NC(=O)COc1ccc(C(C)(C)C)cc1)c1ccc(N2CCOCC2)cc1	i	24	i	i
Cc1cc(C)cc(N2C(=O)CSC23C(=O)N(CC(=O)Nc2ccc(F)cc2F)c2ccccc23)c1 (stereo not given)	i	nt	i	nt
COC(=O)[C@@H]1CCCN1C(=O)c1c(OC)cc(=O)n2c1CCN(Cc1ccc3c(c1)OCCO3)CC2	nt	nt	i	nt
CCOC(=O)c1c(/N=C/c2ccccc2O)sc2c1CCC2	i	i	i	i
COc1ccc(OC)c(NC(=O)c2nc(S(=O)(=O)Cc3ccc(F)cc3)ncc2Cl)c1	3.16µM	nt	22.4µM	nt
COC(=O)c1cc2c(cc1NC(=O)c1cnn(-c3ccccc3)c1-n1cccc1)OCO2	i	nt	i	nt
CC1CCCN(c2ccc(C(=O)Nc3ccc4c(c3)OCO4)cc2[N+](=O)[O-])C1 (stereo not given)	i	17	?	i
COc1ccc(NC(=O)Cn2c(=O)n(-c3cccc(C)c3)c(=O)c3c2c2cc(C)ccc2n3C)cc1Cl	i	nt	i	nt
CN(C)C(=O)COC(=O)c1ccccc1Nc1ccc(SC(F)F)cc1	i	32	i	i
O=C(NNC1=NCCCCC1)Nc1cccc(Cl)c1	i	12	i	i

High-throughput results (PubChem BioAssay)
